Laboratory results from PubChem BioAssay AID1159580 (chemical genetic matrix, 2015).
Out of some 5,500 compounds screened, about 2,000 (36%) were called active. Another 18% or so got no clear call; they are omitted. Rule as the data show it: active = normalized growth mostly below about 0.91 (no sharp cut-off); inconclusive = no clear call, values can overlap the other calls; inactive = mostly above about 0.92. This is one part of the list.

Assay: chemical genetic growth profiling, strain panel (AID 1159580);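 also: tested at 20 µM; growth read once vehicle control cultures reached saturation at 30 °C; 1 = growth at the plate median or of vehicle wells; lower values mean less growth of the strain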
Conditions: growth OD

Measured: normalized growth

OCC(O)Cc1ccc2c(c1)OCO2 (centres undefined)
inactive: S. cerevisiae deletion strains, locus YJR043C, strain POL32, hits give low values 0.995 | S. cerevisiae deletion strains, locus YJR075W, strain HOC1, hits give low values 0.984 | S. cerevisiae deletion strains, locus YKL009W, strain mrt4, hits give low values 1 | S. cerevisiae deletion strains, locus YKL068W, hits give low values 1 | S. cerevisiae deletion strains, locus YKL085W, strain MDH1 (second series), hits give low values 1.03 | S. cerevisiae deletion strains, locus YKL085W, strain MDH1, hits give low values 1.03 | S. cerevisiae deletion strains, locus YKL160W, strain elf1, hits give low values 1 | S. cerevisiae deletion strains, locus YKL190W, strain CNB1, hits give low values 1.02 | S. cerevisiae deletion strains, locus YKR001C, strain vps1, hits give low values 0.999 | S. cerevisiae deletion strains, locus YKR026C, strain gcn3, hits give low values 0.989 | S. cerevisiae deletion strains, locus YKR091W, strain srl3, hits give low values 1 | S. cerevisiae deletion strains, locus YLL001W, strain dnm1, hits give low values 1 | S. cerevisiae deletion strains, locus YLL026W, hits give low values 0.997 | S. cerevisiae deletion strains, locus YLL041C, strain sdh2, hits give low values 0.994 | S. cerevisiae deletion strains, locus YLR027C, strain aat2, hits give low values 0.976 | S. cerevisiae deletion strains, locus YLR039C, strain RIC1, hits give low values 1.03 | S. cerevisiae deletion strains, locus YLR058C, strain SHM2, hits give low values 1.02 | S. cerevisiae deletion strains, locus YLR102C, strain apc9, hits give low values 1 | S. cerevisiae deletion strains, locus YLR221C, strain rsa3, hits give low values 0.997 | S. cerevisiae deletion strains, locus YLR258W, strain gsy2, hits give low values 1.01 | S. cerevisiae deletion strains, locus YLR262C, strain YPT6 (second series), hits give low values 1.01 | S. cerevisiae deletion strains, locus YLR262C, strain YPT6, hits give low values 1.06 | S. cerevisiae deletion strains, locus YLR268W, strain sec22, hits give low values 1 | S. cerevisiae deletion strains, locus YLR320W, strain mms22, hits give low values 0.983 | S. cerevisiae deletion strains, locus YLR330W, strain CHS5, hits give low values 1.01 | S. cerevisiae deletion strains, locus YLR342W, strain FKS1 (second series), hits give low values 0.99 | S. cerevisiae deletion strains, locus YLR342W, strain FKS1, hits give low values 0.992 | S. cerevisiae deletion strains, locus YLR357W, strain rsc2, hits give low values 0.973 | S. cerevisiae deletion strains, locus YLR370C, strain arc18, hits give low values 1 | S. cerevisiae deletion strains, locus YLR371W, strain rom2, hits give low values 0.989 | S. cerevisiae deletion strains, locus YLR384C, strain iki3, hits give low values 0.992 | S. cerevisiae deletion strains, locus YLR418C, strain cdc73, hits give low values 1.02 | S. cerevisiae deletion strains, locus YML016C, strain PPZ1, hits give low values 1.01 | S. cerevisiae deletion strains, locus YML032C, strain rad52, hits give low values 0.989 | S. cerevisiae deletion strains, locus YML120C, strain ndi1, hits give low values 0.995 | S. cerevisiae deletion strains, locus YML124C, strain tub3, hits give low values 0.996 | S. cerevisiae deletion strains, locus YMR058W, strain fet3, hits give low values 1.01 | S. cerevisiae deletion strains, locus YMR078C, strain ctf18, hits give low values 0.99 | S. cerevisiae deletion strains, locus YMR125W, strain sto1, hits give low values 0.997 | S. cerevisiae deletion strains, locus YMR129W, hits give low values 0.994 | S. cerevisiae deletion strains, locus YMR205C, strain PFK2, hits give low values 0.981 | S. cerevisiae deletion strains, locus YMR223W, strain ubp8, hits give low values 0.987 | S. cerevisiae deletion strains, locus YMR231W, strain pep5, hits give low values 0.996 | S. cerevisiae deletion strains, locus YMR263W, strain SAP30, hits give low values 1.03 | S. cerevisiae deletion strains, locus YMR307W, strain GAS1, hits give low values 0.956 | S. cerevisiae deletion strains, locus YNL067W, strain RPL9B, hits give low values 1.03 | S. cerevisiae deletion strains, locus YNL071W, strain lat1, hits give low values 1.01 | S. cerevisiae deletion strains, locus YNL128W, strain TEP1, hits give low values 1.02 | S. cerevisiae deletion strains, locus YNL153C, strain GIM3, hits give low values 1.03 | S. cerevisiae deletion strains, locus YNL209W, strain ssb2, hits give low values 1.02 | S. cerevisiae deletion strains, locus YNL233W, strain BNI4, hits give low values 1.04 | S. cerevisiae deletion strains, locus YNL248C, strain rpa49, hits give low values 0.979 | S. cerevisiae deletion strains, locus YNL250W, strain rad50, hits give low values 1.01 | S. cerevisiae deletion strains, locus YNL271C, strain bni1, hits give low values 0.996 | S. cerevisiae deletion strains, locus YNL298W, strain CLA4, hits give low values 1.01 | S. cerevisiae deletion strains, locus YNL307C, strain MCK1, hits give low values 0.999 | S. cerevisiae deletion strains, locus YNL322C, strain KRE1 (second series), hits give low values 1 | S. cerevisiae deletion strains, locus YNL322C, strain KRE1, hits give low values 1.01 | S. cerevisiae deletion strains, locus YNR049C, strain mso1, hits give low values 0.989 | S. cerevisiae deletion strains, locus YNR052C, strain pop2, hits give low values 0.989 | S. cerevisiae deletion strains, locus YOL006C, strain TOP1, hits give low values 1.07 | S. cerevisiae deletion strains, locus YOL012C, strain htz1 0.853 | S. cerevisiae deletion strains, locus YOL147C, strain pex11, hits give low values 1 | S. cerevisiae deletion strains, locus YOR001W, strain rrp6, hits give low values 0.985 | S. cerevisiae deletion strains, locus YOR061W, strain CKA2, hits give low values 1.02 | S. cerevisiae deletion strains, locus YOR069W, strain VPS5, hits give low values 1 | S. cerevisiae deletion strains, locus YOR070C, strain gyp1, hits give low values 1 | S. cerevisiae deletion strains, locus YOR080W, strain dia2, hits give low values 0.988 | S. cerevisiae deletion strains, locus YOR083W, strain WHI5, hits give low values 1 | S. cerevisiae deletion strains, locus YOR106W, strain vam3, hits give low values 1.03 | S. cerevisiae deletion strains, locus YOR136W, strain idh2, hits give low values 0.993 | S. cerevisiae deletion strains, locus YOR144C, strain elg1, hits give low values 0.997 | S. cerevisiae deletion strains, locus YOR184W, strain ser1, hits give low values 0.99 | S. cerevisiae deletion strains, locus YOR265W, strain rbl2, hits give low values 1 | S. cerevisiae deletion strains, locus YOR270C, strain vph1, hits give low values 1.03 | S. cerevisiae deletion strains, locus YOR290C, strain snf2, hits give low values 1.01 | S. cerevisiae deletion strains, locus YOR316C, strain cot1, hits give low values 0.997 | S. cerevisiae deletion strains, locus YPL051W, strain arl3, hits give low values 1 | S. cerevisiae deletion strains, locus YPL055C, strain LGE1, hits give low values 1.06 | S. cerevisiae deletion strains, locus YPL078C, strain atp4, hits give low values 1.02 | S. cerevisiae deletion strains, locus YPL106C, strain sse1, hits give low values 0.979 | S. cerevisiae deletion strains, locus YPL240C, strain hsp82, hits give low values 1 | S. cerevisiae deletion strains, locus YPL241C, strain CIN2, hits give low values 1.01 | S. cerevisiae deletion strains, locus YPR119W, strain clb2, hits give low values 0.995 | S. cerevisiae deletion strains, locus YPR141C, strain kar3, hits give low values 0.997 | S. cerevisiae deletion strains, locus YPR163C, strain tif3, hits give low values 0.992 | S. cerevisiae deletion strains, locus YPR167C, strain met16, hits give low values 0.996 | S. cerevisiae deletion strains, strain wtn01, hits give low values 0.997 | S. cerevisiae strains, strain wild type, hits give low values 1.01
